From PubChem BioAssay
HepG2 tox: qHTS for Inhibitors of TGF-b: Cytotox Counterscreen; HepG2 CAGA-GFP viability, ATP luminescence, 18 h; Potency, µM (top dose mostly 46.1 µM), actives largely listed as cytotoxic; hit rate 0.76% among 410,000
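HepG2 CAGA-GFP cells (1000/well, DMEM with 1% FBS) received compound, then TGF-beta at 500 pg/mL final, and were incubated 18 hours at 37 degrees C. Viability was read by CellTiter-Glo luminescence. Media-only wells were set as complete cell-killing and DMSO as no toxicity.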
IDH1 R132H inh: qHTS for Inhibitors of mutant isocitrate dehydrogenase 1 (IDH1): qHTS | Isocitrate dehydrogenase [NADP] cytoplasmic (Homo sapiens), O75874 | IDH1-R132H enzyme, NADPH consumption, diaphorase/resazurin fluorescence | Potency, µM (highest dose often 76.6 µM), hits mostly inhibitors | hit rate 0.093% among 390,000; also: nearly all actives have a fitted effect of over 65% in size
Target sequence (O75874 whole entry R132H, stated change not applied): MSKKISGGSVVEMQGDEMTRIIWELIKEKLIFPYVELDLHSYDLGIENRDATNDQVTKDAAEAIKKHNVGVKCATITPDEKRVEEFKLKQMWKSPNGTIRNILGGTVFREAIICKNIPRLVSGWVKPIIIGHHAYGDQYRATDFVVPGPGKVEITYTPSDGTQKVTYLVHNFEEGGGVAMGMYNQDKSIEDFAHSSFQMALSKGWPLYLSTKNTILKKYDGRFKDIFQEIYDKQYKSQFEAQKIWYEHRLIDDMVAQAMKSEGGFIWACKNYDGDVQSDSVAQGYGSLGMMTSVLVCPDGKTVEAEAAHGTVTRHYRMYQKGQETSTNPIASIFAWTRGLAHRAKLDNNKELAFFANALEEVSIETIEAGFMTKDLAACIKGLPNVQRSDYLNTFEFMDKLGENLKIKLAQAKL
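IDH1-R132H (0.5 ug/mL) preincubated 30 min with compound, then NADPH (0.016 mM) and alpha-KG (2 mM) added; 80 min at RT, pH 7.5. Remaining NADPH coupled via diaphorase/resazurin to fluorescence (540/590 nm); concentration-response curves normalized to no-enzyme control.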
ATXN2 expr inh: Primary qHTS for Inhibitors of ATXN expression. HEK-293 ATXN2-luciferase reporter, luminescence, 24 h. Potency, µM (titrated, usually from 57 µM), actives largely listed as inhibitors. hit rate 0.72% among 360,000. AID 1745845, 2022; also: nearly all actives have a fitted effect of over 55% in size
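ATXN2-luciferase reporter cells (luciferase flanked by upstream and downstream ATXN2 gene portions) were treated 24 h at 37 °C with compounds at up to 57 uM. SteadyGlo luminescence gave expression; GF-AFC fluorescence gave viability.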
LDHA inh: qHTS assay for inhibitors of human lactate dehydrogenase; L-lactate dehydrogenase A chain (Homo sapiens), P00338; purified LDHA, NADH/diaphorase-resazurin fluorescence; active compounds read low; activity change, % (values are at about 110 or 230 µM); hit rate 0.15% among 480,000; in the data active = activity change below about -30%; inconclusive = mostly about -25% to -30%
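Remaining NADH was detected by diaphorase (0.133 mg/mL) converting 37 µM resazurin to fluorescent resorufin, read at 0 and 20 minutes. The preceding 5-minute room-temperature reaction used 2 nM LDHA, 0.2 mM sodium pyruvate and 0.06 mM NADH at pH 7.4.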
S2 tox: Viability Counterscreen for Primary qHTS for Inhibitors of ATXN expression. hit rate 0.49% among 400,000. Potency, µM (titrated, usually from 56.7 µM), most hits filed as cytotoxic. S2 cells (HEK-293 line with an ATXN2-luciferase reporter) viability, CellTiter-Fluor protease fluorescence, 24 h. AID 651635, 2014; also: nearly all actives have a fitted effect of over 40% in size
TGFb SMAD3 inh: qHTS for Inhibitors of TGF-b. HepG2 CAGA-GFP TGF-b/SMAD3 reporter, GFP fluorescence, 18 h; TGF-beta stimulated, 500 pg/mL final. Potency, µM (highest dose often 46.1 µM), most hits filed as inhibitors. hit rate 1.2% among 410,000; also: nearly all actives have a fitted effect of over 65% in size
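HEPG2 CAGA-GFP reporter cells (1000/well, DMEM with 1% FBS) received compounds, then recombinant TGF-beta at 500 pg/mL final for 18 hours at 37 degrees C. Per-cell GFP summed per well was normalised to unstimulated and stimulated DMSO controls before curve fitting.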
Resorufin autofl: qHTS for Inhibitors of mutant isocitrate dehydrogenase 1 (IDH1): Cherrypicks Autofluorescence Interference; shares compounds with IDH1 R132H inh; Resorufin detection reagent fluorescence interference, cell-free; inhibition of signal, % at 51.2 µM; 750 tested, under 10 active; AID 623980, 2012
IDH1 WT: qHTS for Inhibitors of mutant isocitrate dehydrogenase 1 (IDH1): Cherrypicks in WT IDH1; AID 623995, 2012; WT IDH1 enzyme, NADPH diaphorase/resazurin fluorescence; Potency, µM (top dose mostly 115 µM), hits mostly inhibitors; shares compounds with IDH1 R132H inh; hit rate 9% among 750; also: nearly all actives have a fitted effect of over 55% in size
Target sequence (O75874 whole entry, looked up): as the sequence (O75874 whole entry R132H, stated change not applied) above, with H132R counted along it
mIDH1 confirm: qHTS for Inhibitors of mutant isocitrate dehydrogenase 1 (IDH1): Confirmation of Cherrypicks | AID 624002, 2012 | Potency, µM (doses to about 76.6 µM), actives largely listed as inhibitors | hit rate 83% among 750 | shares compounds with IDH1 R132H inh | IDH1 R132H enzyme, NADPH diaphorase/resazurin fluorescence; also: nearly all actives have a fitted effect of over 50% in size
A number is an active result; . = inactive; ? = inconclusive; / = no result shown; [ ] = dose if it differs, or a comment. Compounds with a hit are over-represented: about 2.2% of the library has one in this group of screens. Unless noted, calls follow the shape of the dose curve; as a rule, active = well fitted curve in the direction sought with a large enough effect; inconclusive = small, poorly fitted or top-dose-only effect, or another doubt; inactive = no such curve, though single readings can be large; an effect the other way counts as inactive or inconclusive.

SMILES | HepG2 tox | IDH1 R132H inh | ATXN2 expr inh | LDHA inh | S2 tox | TGFb SMAD3 inh | Resorufin autofl | IDH1 WT | mIDH1 confirm
CCOC(=O)c1ccc(N2C(=O)c3n[nH]c(-c4ccco4)c3C2c2cccc(O)c2)cc1 (configuration not stated) | 22µM | ? | ? | . | ? | 13µM | . | . | 35µM
Cc1cccc2c1N(CCOc1ccc(C(C)(C)C)cc1)C(=O)C2=O | . | ? | ? | . | ? | . | . | . | 25µM
CCN(CC)C(=O)c1sc2c(c1C)c(=O)n(-c1ccc(C)c(C)c1)c(=O)n2Cc1cccc(Cl)c1 | . | ? | . | . | . | . | . | . | 12.6µM
CCCc1noc2c1C(c1cc(Br)ccc1F)C(C#N)=C(N)N2 (configuration not stated) | . | 52.1µM | / | . | . | . | . | . | 39.8µM
CCC(CC)C(=O)Nc1ccc2nc(SCC(=O)N3c4ccccc4CC3C)sc2c1 (configuration not stated) | . | . | . | . | ? | . | / | / | /
CCN(CC)C(=O)c1sc2c(c1C)c(=O)n(-c1ccc(OC)cc1OC)c(=O)n2Cc1cc(C)ccc1C | . | 39.8µM | . | . | . | ? | . | . | 22.4µM
NNc1nnnc2c1sc1nc(N3CCOCC3)c3c(c12)CCCC3 | . | 52.1µM | / | . | . | . | . | . | ?
Cc1cc(NC(=O)CCC(=O)N(c2ccccc2C)C(C(=O)NC2CCCC2)c2ccccc2)no1 (configuration not stated) | . | ? | . | . | . | . | . | . | 25µM
CCCCN(C(=O)c1cc(S(=O)(=O)N2CCOCC2)ccc1F)c1c(N)n(CCCC)c(=O)[nH]c1=O | . | . | . | . | . | . | / | / | /
CCOc1cc(/C=C(\C#N)C(=O)Nc2cccc(C(=O)O)c2)cc(Br)c1OC(=O)c1ccc(OC)cc1 | . | 52.1µM | . | . | . | ? | . | 70.8µM | 31.6µM
CCCCCOc1ccc(CSCCNC(=S)Nc2ccccc2)cc1 | . | . | . | . | . | . | / | / | /
Cc1ccc(S(=O)(=O)Nc2ccc(S(=O)(=O)Nc3nccs3)cc2)cc1C | . | 52.1µM | . | . | . | . | . | . | 44.7µM
Cc1nn(-c2ccccc2)c2nc(-c3cccs3)cc(C(=O)NN)c12 | . | 52.1µM | ? | . | . | 10µM | . | . | .
COc1ccc(-c2c(C)nc(N)nc2-c2ccc(OCc3ccc(C)cc3)cc2O)cc1OC | . | ? | . | . | . | ? | . | . | ?
COc1ccc(-c2cccc(N3CCN(c4ccccn4)CC3)n2)cc1OC | . | / | . | . | . | . | / | / | /
CC(C)CC(=O)NC1CC(=O)N(c2ccc3c(c2)OCCO3)C1 (configuration not stated) | . | . | . | . | . | . | / | / | /
Cc1ccc(N(C(=O)CCC(=O)Nc2cc(C)on2)C(C(=O)NC2CCCC2)c2ccccc2)cc1 (configuration not stated) | . | ? | . | . | . | . | . | . | 22µM
CCOC(=O)c1ccc(NC(=O)CCc2c(C)nc3c(-c4ccc(F)cc4)c(C)nn3c2C)cc1 | . | . | . | . | . | . | / | / | /
C=CCn1c(SCc2nc3sc(C(=O)O)c(C)c3c(=O)[nH]2)nnc1-c1ccc(C(C)(C)C)cc1 | . | ? | . | . | . | . | . | . | 22.4µM
CC(C)CNc1nnnc2c1sc1nc(N3CCOCC3)c3c(c12)CC(C)(C)SC3 | . | ? | . | . | . | . | . | ? | ?
O=C(O)CSCC(=O)Nc1cc(C(F)(F)F)ccc1Cl | . | . | . | . | . | . | / | / | /
COc1cc(OC)c(OC)cc1/C=C1/Cc2ccccc2C1=O | . | . | / | . | . | . | / | / | /
Cc1cc(=O)oc(C)c1C(=O)O | . | . | . | . | . | . | / | / | /
CCc1ccc(-c2nc(CS(=O)CC(=O)NCc3ccc(F)cc3)c(C)o2)cc1 (configuration not stated) | . | . | / | . | / | . | / | / | /
COc1ccc(OC)c(N(C(=O)c2snc(C(N)=O)c2N)C(C(=O)NCc2ccccc2)c2ccc(O)cc2)c1 (configuration not stated) | . | ? | . | . | . | . | . | . | 22.4µM
SMILES | HepG2 tox | IDH1 R132H inh | ATXN2 expr inh | LDHA inh | S2 tox | TGFb SMAD3 inh | Resorufin autofl | IDH1 WT | mIDH1 confirm
O=c1[nH]c2sc3c(c2c2nc(-c4ccccc4)nn12)CCC3 | / | / | / | . | / | / | / | / | /
CCOC(=O)c1cc(-c2cccs2)nc2c1c(C)nn2-c1ccccn1 | . | 14.7µM | ? | . | ? | ? | . | . | 20µM
CC(=O)/C(N=Nc1cccc(C(F)(F)F)c1)=C(\C)O | . | . | . | . | . | . | / | / | /
N#C/C(=C\c1ccccc1C(F)(F)F)C(=O)Nc1ccccc1 | . | . | . | . | . | . | / | / | /
CCN(CC)C(=O)c1sc2c(c1C)c(=O)n(-c1ccc(OC)cc1OC)c(=O)n2CC(=O)c1ccccc1 | . | . | .[11.3 µM] | . | . | . | / | / | /
Cc1onc(-c2c(F)cccc2Cl)c1C(=O)Nc1cc(S(=O)(=O)N2CCCCC2)ccc1O | . | 52µM | . | . | . | ? | . | . | 35µM
Cc1cc(NC(=O)CCC(=O)N(c2ccccc2)C(C(=O)NC2CCCC2)c2ccccc2C)no1 (configuration not stated) | . | 37µM | . | . | . | . | . | . | 13µM
